Source: PubChem BioAssay (National Center for Advancing Translational Sciences (NCATS))
TRHR PAM: qHTS for Small Molecule Agonists and Allosteric Enhancers of Human TRH Receptor: Primary Screen for Enhancers | Thyrotropin-releasing hormone receptor (Homo sapiens), P34981 | TRHR cells, fluo-8 calcium fluorescence, EC20 TRH enhancement | enhancement, % at 2 µM | 0.66% of 360,000 active | AID 493056, 2011; in the data active = enhancement above about 30%
Target sequence (P34981 whole entry, looked up): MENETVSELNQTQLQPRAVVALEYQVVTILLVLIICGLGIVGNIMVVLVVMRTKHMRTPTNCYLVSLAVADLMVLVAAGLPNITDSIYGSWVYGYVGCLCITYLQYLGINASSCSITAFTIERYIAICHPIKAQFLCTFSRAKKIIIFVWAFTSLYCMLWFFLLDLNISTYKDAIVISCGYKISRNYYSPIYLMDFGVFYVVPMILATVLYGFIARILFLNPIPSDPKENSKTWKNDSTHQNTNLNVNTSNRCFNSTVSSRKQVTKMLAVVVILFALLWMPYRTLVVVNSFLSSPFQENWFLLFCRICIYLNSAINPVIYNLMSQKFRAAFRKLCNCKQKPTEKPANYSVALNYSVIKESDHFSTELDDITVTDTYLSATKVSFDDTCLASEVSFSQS
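Enhancer read-out: after compound pinning and an initial kinetic agonist-mode read, an EC20 of TRH (10 nM final) was injected and fluo-8 calcium signal (Ex 480/Em 530) followed at 1 s/cycle for 100 cycles in TRHR-expressing cells.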
D1 PAM: Potentiators of Human D1 Dopamine Receptor: qHTS; 0.036% of 360,000 active; potentiation, % at 10 µM; HEK293 TREx D1 cells, calcium flux, dopamine EC20 potentiation; in the data active = potentiation above about 30%
D1 agonist: Allosteric Agonists of the Human D1 Dopamine Receptor: qHTS; 1% of 360,000 active; AID 504660, 2011; HEK293 T-REx D1 cells, calcium flux, agonist mode; activation, % at 2 µM
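Agonism was scored from calcium flux recorded over 180 s (1 read/s) after pintool compound addition, following a 10-cycle baseline. Cells were inducible force-coupled HEK293 TREx D1, plated overnight at 30 C and loaded with no-wash calcium dye.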
D1 antag: Antagonist of Human D 1 Dopamine Receptor: qHTS; activity change, negative = inhibition, % at 10 µM; D(1A) dopamine receptor (Homo sapiens), P21728; AID 504652, 2011; 3.2% of 360,000 active; HEK293 TREx D1 cells, calcium flux, dopamine EC80; stronger effect = lower value; in the data active = activity change below about -30%
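Tetracycline-induced HEK293 Trex D1 cells, force-coupled to calcium, dye-loaded; compounds added and read 180 s, then EC80 dopamine added and calcium flux tracked kinetically another 180 s.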
TRHR ag: qHTS for Small Molecule Agonists and Allosteric Enhancers of Human TRH Receptor: Primary Screen for Agonists. Thyrotropin-releasing hormone receptor (Homo sapiens), P34981. TRHR cells, calcium flux fluo-8, FDSS agonist mode. activation, % at 2 µM. 0.18% of 360,000 active. AID 493084, 2011
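In this calcium-flux screen, cells bearing human TRHR are dye-loaded with fluo-8, baselined for 10 cycles, then exposed to library compounds; positive kinetic calcium responses during the agonist phase mark hits, with TRH as control.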
Numbers stand for hits; 0 = inactive; - = no result shown. Rows were chosen to be rich in hits. Some 4.7% of all compounds tested hit in one or more screens of this group. Cut-off read from the data, not from the text of the source, unless noted: active = activation above about 30%; inactive = the rest.

SMILES	TRHR PAM	D1 PAM	D1 agonist	D1 antag	TRHR ag
COc1ccc(Cl)cc1NC(=S)N1CCCCCC1	40	0	0	0	0
Cn1cc(CN2CCN(Cc3ccc4c(c3)OCO4)CC2)c(-c2ccccc2F)n1	0	0	0	-31	0
Fc1ccc2[nH]c3c(c2c1)CN(C(=S)NCc1ccccc1)CC3	0	0	0	-38	0
CCOC(=O)c1cnc2ccc(C(=O)OC)cc2c1Nc1ccccc1CC	0	0	0	0	0
CS(=O)(=O)Cc1ccc(C(=O)N(CCc2ccccc2)Cc2ccccc2)cc1	0	0	0	0	0
CCc1c(-c2ccccc2)nc2nc(C)c(C)nn12	36.7	0	0	0	0
CCOc1cccc(C(=O)Nc2ccncc2)c1	0	0	0	-32.1	0
COc1ccc(C2=NN(CCC(=O)NC3CCCCCC3)C(=O)CC2)cc1	0	0	0	-32.9	0
COc1ccc(C(CNC(=O)c2ccccc2C)N2CCCC2)cc1 (stereo not given)	0	0	0	0	0
Cc1cc(C)n(-c2nc3nonc3nc2Nc2cccc(C)c2C)n1	0	0	0	-32	0
O=C1CC(c2nc3ccccc3n2CCCCOc2ccccc2)CN1c1ccccc1Cl (stereo not given)	0	0	0	0	0
O=C(NCc1ccc(F)cc1)C1CCCN(c2ncnc3onc(-c4ccc(F)cc4)c23)C1 (stereo not given)	0	0	0	0	0
Cc1ncc(CN2CCC(C(=O)Nc3ccc(-n4cccn4)cc3)CC2)s1	30	0	0	0	0
O=C(COC(=O)Cc1c(Cl)cccc1Cl)NCCC1=CCCCC1	0	0	34.6	0	0
Cc1cc(C)c2oc(-c3cccc(NC(=O)c4ccco4)c3)nc2c1	0	0	0	-45.6	0
CCOC(=O)c1c(C)c(-c2ccccc2)n(CC(=O)Nc2cc(OC)cc(OC)c2)c1C	0	0	0	0	0
Cc1cc(C)cc(NC(=O)Cn2cc(S(=O)(=O)NC(C)(C)C)c(S(=O)(=O)NC(C)(C)C)c2)c1	0	0	0	0	0
Cc1ccc(S(=O)(=O)n2ccc(OC(=O)c3cccs3)n2)cc1	0	0	30.2	0	0
CC(C)CN1C(=O)c2ccc(NC(=O)c3cccs3)cc2C1=O	37.6	0	0	0	0
COc1ccc2c(c1OC)C(=O)N1c3ccccc3SC21 (stereo not given)	39	0	0	0	0
CC(C)OCCCNC(=O)c1nn(C)c2c1CSc1ccccc1-2	0	0	0	0	0
CC(=O)Nc1nonc1-c1nc2ccccc2n1Cc1ccccc1Br	0	0	0	-70	0
CC(=O)c1ccc(OCc2cc(C(=O)N(C)Cc3ccccn3)no2)cc1	0	0	0	-73	0
Cc1cc2nc(-c3ccc(SCc4ccc(C#N)cc4)nc3)[nH]c2cc1C	0	0	0	-43	0
Cc1ccc(C)c(NC(=O)CSc2nnc(CCCCCNC(=O)OC(C)(C)C)o2)c1	0	0	36	0	0
SMILES	TRHR PAM	D1 PAM	D1 agonist	D1 antag	TRHR ag
Cc1ccccc1OCCNc1cc(N2CCN(CCO)CC2)ccc1[N+](=O)[O-]	0	0	33.0	0	0
Cc1cc(C)c2nc(-c3cccc(Cl)c3)c(C)c(C(=O)N3CCOCC3)c2c1	32.7	0	0	0	0
COc1ccc2c(c1)O/C(=C\c1ccccc1C)C2=O	0	0	0	0	0
Cc1nc2[nH]c(=O)c3c(n2n1)NC1=C(C(=O)CC(C)(C)C1)C3c1ccccc1 (stereo not given)	0	0	0	-51	0
COCCNC(=O)c1cc2c(s1)-c1ccc(Cl)cc1SC2	0	0	0	-92	0
Cc1ccc(NC(=O)C2CCN(C(=O)c3ccccc3C)CC2)cc1	0	0	0	-44	0
NC1=NC2(CCCCC2)N=C(Nc2ccc(F)cc2F)N1	0	0	0	0	0
O=[N+]([O-])c1nn(-c2ccc(Cl)cc2)n(O)c1=NCc1ccncc1	0	0	0	-42	0
CCOC(=O)c1c(NC(C)=O)c2c3c(sc2n1Cc1cccc(Cl)c1)CCCC3	0	0	0	0	0
CC(C)Cn1c(/C=C/c2ccccc2)nc2ccccc21	0	0	0	0	0
COc1ccc(-c2noc(N3CCC(C(=O)Nc4ccccc4OC)CC3)n2)cc1	0	0	0	-34.1	0
CC1(c2ccc(OC(F)F)cc2)NC(=O)N(CC(=O)N2CCN(C(=O)c3ccco3)CC2)C1=O (stereo not given)	0	0	0	-30	0
O=C(c1cccc2ccccc12)C1CCCN(C(=O)CCN2CCCO2)C1 (stereo not given)	38	0	0	0	0
O=C(O)CN1C(=O)/C(=C/c2ccc(N3CCCCC3)o2)SC1=S	0	0	0	0	0
Cc1ccc(/C=N/NC(=O)c2nnn(-c3nonc3N)c2-c2ccc3c(c2)OCO3)s1	0	36	49	0	0
COc1ccc(NCc2cc3ccc(OC)cc3n(CC(=O)Nc3cccc(OC)c3)c2=O)cc1	0	0	0	0	0
Cc1ccc(NC(=O)CCC(=O)N2Cc3ccccc3Oc3ncccc32)c(C)c1	0	0	0	0	0
COc1ccc(C(CNC(=O)c2ccc(-c3cccc(C(F)(F)F)c3)o2)N2CCOCC2)cc1 (stereo not given)	0	0	34	0	0
C/C(=N\OCC(=O)OCC(=O)N(Cc1ccccc1)C(C)(C)C)c1ccc2c(c1)OCO2	0	0	0	-36.1	0
Cc1c(NC(=O)Cc2ccc(Cl)cc2)cccc1-c1nc2cccnc2s1	0	0	0	0	0
Cc1nnc(SCc2ccccc2)n(N)c1=O	0	0	0	0	0
O=C(Nc1nncs1)c1cccc(S(=O)(=O)N2CCc3ccccc32)c1	33	0	0	0	0
CCOC(=O)c1ccc2c(c1)sc1nc(-c3ccc(OCC)cc3)cn12	0	0	0	0	0
Cc1cc(C)cc(NC(=S)NC2CC3CCCC(C2)N3CC(C)C)c1 (stereo not given)	0	0	0	0	0
Cc1cc(Cl)ccc1Oc1ncc(-c2ccc(Cl)cc2)cn1	0	0	0	-66	0
COc1ccc(/C=C(\NC(=O)c2ccco2)C(=O)NC(Cc2ccccc2)C(=O)O)cc1 (stereo not given)	0	-	0	0	0
